# Data published in PubChem BioAssay AID720647 (Broad Institute, 2013).
# In all, about 380,000 compounds went through this assay and about 1,300 (0.34%) were called active. This is one part of a sample in which actives are shown more often than they occur. Unmarked numbers belong to inactive results.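 How the source made its calls: active means drop in luminescence signal, shown as inhibition above about 50% in the replicate tests (limit read from the data, passing the limit was not always enough); inconclusive means probably only some replicates passing the limit; inactive means the rest.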
# System: Drosophila bursicon receptor LGR2 (rickets)
# Assay: LGR2 cAMP reporter signal reduction – cell-based, HEK293, CRE-luciferase reporter, bursicon stimulation, primary screen (AID 720647);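 further: agonist challenge used bursicon conditioned medium at about half maximal strength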
# Conditions: bursicon-stimulated, 4 h, at 9.99 µM, stronger effect = higher value
row,SMILES,inhibition
1,Cc1cc(N2CCNC[C@@H]2C)ccc1N1CC[C@H](O)C1,-14.4%
2,COc1ccc2c(c1)[C@@]13CCCCC1[C@@H](C2)NCC3 (stereo not given in full),15.4%
3,COc1ccc(C#Cc2ccc([C@H]3[C@H](CO)N4CCCCN(C(=O)Cc5ccccc5)C[C@@H]34)cc2)cc1,10.8%
4,COc1cccc(-c2ccc([C@H]3[C@H]4CN(C(=O)Cc5ccncc5)CCCCN4[C@H]3CO)cc2)c1,-6.52%
5,CS(=O)(=O)N1CCC2CCNC2C1 (stereo not given),-1.04%
6,CCC(C)(O)C(=O)OC1C(=O)OC2CC3C(C)=CC(=O)C(O)C3(C)C3C4(O)OCC23C1C(C)C4O (stereo not given),101% (active)
7,O=S(=O)(c1ccccc1)N1CCC2CCNC2C1 (stereo not given),8.51%
8,CN1CCN(c2cc(N3CCNCC3)ccc2[N+](=O)[O-])CC1,1.9%
9,O=C(Cc1ccncc1)N1CCCCN2[C@@H](CO)[C@H](c3ccc(C#CC4(O)CCCC4)cc3)[C@@H]2C1,-0.939%
10,Clc1ccc([C@@H]2CC3CCC2N3)cn1 (stereo not given in full),7.28%
11,CCN(CC)C(=O)[C@@H]1C=C2c3cccc4[nH]c(Br)c(c34)C[C@H]2N(C)C1,9.95%
12,C[C@]12CCC3C(CC[C@H]4C[C@@H](O)CC[C@]34C)C1C[C@@H](O)[C@H]2O (stereo not given in full),21.8%
13,O=C(Cc1ccccn1)N1CCCCN2[C@H](C1)[C@H](c1ccc(-c3ccccc3F)cc1)[C@@H]2CO,20.2%
14,CCOc1ccc(-c2cc(C)[n+](CCN(CC)CC)c(-c3ccc(OCC)cc3)c2)cc1,60.4% (active)
15,CCC(C)NC1(c2ccccc2)CCCCC1 (stereo not given),-0.048%
16,O=C(Cc1ccccc1)N1CCCCN2[C@H](CO)[C@H](c3ccc(C#Cc4ccccc4)cc3)[C@H]2C1,0.501%
17,COC(=O)[C@@H]1[C@@H](CO)[C@@H]2Cn3c(ccc(-c4cccc(C(=O)N(C)C)c4)c3=O)[C@H]1N2C(=O)NC(C)C,31.6%
18,COc1cccc(-c2nc3ccc(N4CCN(C)CC4)cc3[nH]2)c1,88.7% (active)
19,C[C@]12CC[C@H](O)C[C@H]1CC[C@@H]1C2CC[C@]2(C)[C@@H](C3=CC(=O)OC3)[C@@H](O)C[C@]12O (stereo not given in full),75.1% (active)
20,C/C=C/c1ccc(C2[C@@H]3CN(Cc4cncnc4)C[C@H]2N3)cc1 (stereo not given in full),-8.19%
21,COC(=O)[C@H]1[C@H](CO)[C@H]2Cn3c(cccc3=O)[C@H]2N1CC1CC1,26.9%
22,COC(=O)[C@@H]1[C@@H](CO)[C@@H]2Cn3c(ccc(-c4ccc(F)cc4)c3=O)[C@H]1N2C(C)=O,-7.85%
23,C[C@]12CCC3C(CC[C@H]4C[C@@H](O)CC[C@]34C)C1CC[C@@H]2O (stereo not given in full),4.33%
24,O=C(Cc1ccccn1)N1CCCCN2[C@@H](CO)[C@@H](c3ccc(C#Cc4ccccc4)cc3)[C@@H]2C1,-13.4%
25,COC1C(O)C(C)OC(OC2CCC3(C=O)C(CCC4C3CCC3(C)C(C5=CC(=O)OC5)CCC43O)C2)C1O (stereo not given),83.8% (active)
